Assay results as given in paper PMC13494018.
Values without a mark were called inactive. How the calls were made is not given here.

Biological target: CD276, Q5ZPR3
Sequence (Q5ZPR3 whole entry): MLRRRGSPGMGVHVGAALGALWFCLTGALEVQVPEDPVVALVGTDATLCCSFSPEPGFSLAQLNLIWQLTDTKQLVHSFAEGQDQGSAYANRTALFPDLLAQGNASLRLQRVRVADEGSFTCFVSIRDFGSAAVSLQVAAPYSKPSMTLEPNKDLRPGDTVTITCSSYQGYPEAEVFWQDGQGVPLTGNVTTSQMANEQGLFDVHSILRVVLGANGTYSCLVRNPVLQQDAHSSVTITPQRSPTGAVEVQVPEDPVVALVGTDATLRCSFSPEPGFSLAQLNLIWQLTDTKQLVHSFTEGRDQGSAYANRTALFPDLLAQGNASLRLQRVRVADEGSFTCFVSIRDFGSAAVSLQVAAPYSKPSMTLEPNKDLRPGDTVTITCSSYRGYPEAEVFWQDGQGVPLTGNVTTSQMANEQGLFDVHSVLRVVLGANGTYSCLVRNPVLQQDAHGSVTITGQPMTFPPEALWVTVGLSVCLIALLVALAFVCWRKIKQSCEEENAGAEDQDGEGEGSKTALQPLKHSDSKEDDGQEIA

| Binder | binding in a display sort |
| --- | --- |
| design_621_7e0052dc-ae49-49a0-b99f-9f3ee649cc2f_1041_dldesign_0_cycle1_af2pred (protein) DPAAVAAAEDMWAIAQQTWAAFTANAATITPAQARQYAAVFATAAVAMEDAARRVSPELAVGYRARAAEMRARAAAARAAAAA | not found |
| design_621_7e0052dc-ae49-49a0-b99f-9f3ee649cc2f_1011_dldesign_0_cycle1_af2pred (protein) DLEKKAKEHLEKAKKLAEKAAASNAAEASVYLSQAIEEASKAVELAKKAGPELYKKYSEEATKLVQRASKAVMAKAQAAA | not found |
| design_621_7e0052dc-ae49-49a0-b99f-9f3ee649cc2f_290_dldesign_0_cycle1_af2pred (protein) AAAALERAARIALAAAKAMLRTAEATGNAAAAAVAADLAAYAAATARAAGPALAPLAAEAEAVEARARALAA | not found |
| design_621_7e0052dc-ae49-49a0-b99f-9f3ee649cc2f_590_dldesign_0_cycle1_af2pred (protein) SERKESVDAGVKAAADIGKYQAKEIAKEDPEKGAAYLKEVEETYEKALASSPEEAFALTNAAFRANAKLAAAAAAKKAAAA | not found |
| design_621_7e0052dc-ae49-49a0-b99f-9f3ee649cc2f_501_dldesign_0_cycle1_af2pred (protein) GAEQVAFQTIVAGARHAARLENEEAAKEIAKVYADIAANLSKETQQKVLEAAKKIAKETEAGKKNGEIVVKELEKALEA | not found |
| design_621_7e0052dc-ae49-49a0-b99f-9f3ee649cc2f_147_dldesign_0_cycle1_af2pred (protein) MEAAAEIALKTAKAMTKSAVAAAEAGNLEDARQIAETAKEILEATAKKVSPELAKKLKEAAKKATAEAEAAVKAAAARLAA | not found |
| design_620_fbd04095-bef7-46a9-992d-f2cb8915922f_2241_dldesign_0_cycle1_af2pred (protein) AEKVRELADQMVAIAREAAEKGLSPAEIGAANGQVVDLLEEAYRLAKESGASQEVLDYLNAKNAEANRLLLAAQRA | not found |
| design_621_7e0052dc-ae49-49a0-b99f-9f3ee649cc2f_505_dldesign_0_cycle1_af2pred (protein) AAAAAARAAALAVRDKYAAKAKEYAAEAEKYAPTDARVKELLDQGKAEAAKGDAALAAGDYAAAEGYYALAYAYYSAALNRALA | not found |
| design_621_7e0052dc-ae49-49a0-b99f-9f3ee649cc2f_1278_dldesign_0_cycle1_af2pred (protein) AANAAEQAARLGKALASAAKNAIEAGNLESARKIAEVAVAAGEEAAELAVKYLEAEDPEAGKIFRELVEEEKARRAAEAA | not found |
| design_620_fbd04095-bef7-46a9-992d-f2cb8915922f_2436_dldesign_0_cycle1_af2pred (protein) EAAKEAEKAYKEAKEAAAAALAAADAAADKVPATAVDVLKRTVTANLKQAEKALKAGDAKAVKAQKKQLELLKEGAAAAA | not found |
| design_620_fbd04095-bef7-46a9-992d-f2cb8915922f_2199_dldesign_0_cycle1_af2pred (protein) AEAAAQAARASVAAARAAVKDARRIAENAKTPEQLESAKKVLEVARALAEDAERNAKAAGDEELVKLAEEARKEAEEAEKKVREKAEE | not found |
| design_620_fbd04095-bef7-46a9-992d-f2cb8915922f_2334_dldesign_0_cycle1_af2pred (protein) LTEEEQKELIIDTIKGLAESAKQFAKASGDPELAKQAEKVAELAKKAIEVTKKGTLEDGVKALSEVSKATMEVAKAA | not found |
| design_621_7e0052dc-ae49-49a0-b99f-9f3ee649cc2f_1483_dldesign_0_cycle1_af2pred (protein) AEAERLLAEARAAVAKGRAAGLAAAEAGLGAALEAARAMDAEARALAAAAEAAGHPEVAEEIRRAAGAAINEVLARASQVALAKAA | not found |
| design_621_7e0052dc-ae49-49a0-b99f-9f3ee649cc2f_624_dldesign_0_cycle1_af2pred (protein) AEAAKKKVEELLAKAKEEAKKALEDPANIEKYRAEMSKLIAEANRIGIASTPEVNTLAGSGIEEVLKLLDEAVKKAK | not found |
| design_621_7e0052dc-ae49-49a0-b99f-9f3ee649cc2f_449_dldesign_0_cycle1_af2pred (protein) SSNVEKAKELARNLTESAALDPASGALAGRALLAAARNAAAALTPEQSAALAAELRAAVAANQPADPEARALFEQAAAVLAA | not found |
| design_621_7e0052dc-ae49-49a0-b99f-9f3ee649cc2f_375_dldesign_0_cycle1_af2pred (protein) SQAAQIALNAAKSLAENIKKYAEVMSEEEAKGAIELLYDLAKYAKKEDPELGKKAEKIAEEAKKYVEKVFKEKKEEEEK | not found |
| design_620_fbd04095-bef7-46a9-992d-f2cb8915922f_2277_dldesign_0_cycle1_af2pred (protein) GAAAERAALRDAALAEVDALLAAGAAAAAAAASPVAALLDAHRAAAEVIARLRERDPAAGEEVAAEAQARFSALLRQASASVVA | not found |
| design_621_7e0052dc-ae49-49a0-b99f-9f3ee649cc2f_591_dldesign_0_cycle1_af2pred (protein) GEEEEKKKEVIEKRQEVLKLLAEAVRVGMEADPELASKAASESLELIAKADKYLKEGKYEEALAELEKAKEYVEKMLKEAKALLAAKL | not found |
| design_621_7e0052dc-ae49-49a0-b99f-9f3ee649cc2f_1478_dldesign_0_cycle1_af2pred (protein) AQALLDGVKRSSELAKEAEKYDPEAGKKILEVRTKGSAEASAVAVAGGTDAAVAAIAEKAAEEAKKLYEEAKKRAEERERE | not found |

| Binder | binding in a display sort |
| --- | --- |
| design_621_7e0052dc-ae49-49a0-b99f-9f3ee649cc2f_1174_dldesign_0_cycle1_af2pred (protein) AEKDEIVEKLLRAAGTATYVAYAFKDDAATKAKATATNQKAREAIQLLGTDFSPEAVALAKEAIEDAEKLKAELEAAQA | not found |
| design_621_7e0052dc-ae49-49a0-b99f-9f3ee649cc2f_1427_dldesign_0_cycle1_af2pred (protein) AAAAAEAAALAQINALTATAVAAAKDPATQPVANAALGQASALAIAQHKVDPAAGAKASQALAAGVEATAAARAAAKAAAAAAAA | not found |
| design_620_fbd04095-bef7-46a9-992d-f2cb8915922f_1950_dldesign_0_cycle1_af2pred (protein) GVAETLKRNLEAAERILKEGEELFETDPAAGAAKFKSAELLATGVVATAEADPSVPEEILKRAKELAKRAKEALEEAEKKVEELKA | not found |
| design_621_7e0052dc-ae49-49a0-b99f-9f3ee649cc2f_1226_dldesign_0_cycle1_af2pred (protein) MEAEEYLEKAKEAAEKAKEAAAKGDLAAANAYLGKAIEYAAKAQEVGTPEIAEKANAELARAVKAVQAVAAKVAAA | not found |
| design_620_fbd04095-bef7-46a9-992d-f2cb8915922f_2282_dldesign_0_cycle1_af2pred (protein) AAAEGQALVKQATAYAEEALRLAREGGDPEEVAAKLNLAATYAIKAMNLPATQAQGAKVMDYLGEVAREVAAIRAARAAA | not found |
| design_621_7e0052dc-ae49-49a0-b99f-9f3ee649cc2f_162_dldesign_0_cycle1_af2pred (protein) MGELFAALIEAMRLASEAARLAKAGEKEEAKEKLEKALKLVGEVAKATGTTAIYDETAKKAEASSLEEAARAVMSGAAKIISEAAKKA | not found |
| design_621_7e0052dc-ae49-49a0-b99f-9f3ee649cc2f_216_dldesign_0_cycle1_af2pred (protein) RMAEVAERIRRTAEEVREGDAETAVRLAAEVLELARREGNEASAHLAANALRAARAGDVERAVVYLEAAAEITALS | not found |
| design_621_7e0052dc-ae49-49a0-b99f-9f3ee649cc2f_407_dldesign_0_cycle1_af2pred (protein) SEAQRLYDAAKTWADIANAAIQQAAADPSTAAVAVAAAKAAVASAKRLAEKAEKLAAKKPEYAPLAKDAKAAVAAAAAAAKAAAA | not found |
| design_621_7e0052dc-ae49-49a0-b99f-9f3ee649cc2f_896_dldesign_0_cycle1_af2pred (protein) SAAAAAAAAAKAVAAKTAEALVKQAEALIKEAEKSTKEEGLKLRKAAAENYKLAGTLYEQAGDTATAKKLKEEGEKVEKEAEEKA | not found |
| design_621_7e0052dc-ae49-49a0-b99f-9f3ee649cc2f_687_dldesign_0_cycle1_af2pred (protein) ALEEALERLKKQAEEAEKAGDKEAAKLAKKGAEQMEKAKTDPVAAMQALLAAAAEADKLAPKVGKVANRVAIEAIRGANAIFRAAQ | not found |
| design_621_7e0052dc-ae49-49a0-b99f-9f3ee649cc2f_606_dldesign_0_cycle1_af2pred (protein) DVAEVLVRTAQAVARQAQAAAALSPEEALAVAQANQQTVAVLLAAAKAAGSAEAVAAAQQAQATVAAVIAAAQARLAA | binds (active) |
| design_621_7e0052dc-ae49-49a0-b99f-9f3ee649cc2f_452_dldesign_0_cycle1_af2pred (protein) EEDERRAEELRRRAEEMLEAAKRAASLPPAERARLLGEAARVVEEARELAERDPRYRPVYDLAVAAFNALATAVGRALAAAA | not found |
| design_621_7e0052dc-ae49-49a0-b99f-9f3ee649cc2f_741_dldesign_0_cycle1_af2pred (protein) MEELKKAAEAAEKLAEVTLAIAKQADPKLAEKAKKLKEEVKKVYEEGKKDPSTAKEKLKELEKLSKEITELAAEASKLAVAKAA | not found |
| design_620_fbd04095-bef7-46a9-992d-f2cb8915922f_1968_dldesign_0_cycle1_af2pred (protein) DAAVQAAVAAGQAAAERARETGERAREAGDEETAARLEALAQSVDILADGAAATKDAHAAATLQTLVRQAEREVEEAERRLEA | not found |
| design_621_7e0052dc-ae49-49a0-b99f-9f3ee649cc2f_282_dldesign_0_cycle1_af2pred (protein) ARAKIVEAAKKAAKEAEAATTRGEVLVALAKAAAVFNRVGDAAGAARVSAAIVQATQLDAAEAKKLAVEVLTAIAEEAA | not found |
| design_620_fbd04095-bef7-46a9-992d-f2cb8915922f_2025_dldesign_0_cycle1_af2pred (protein) GLAEVLRASGLALEAYELAEKLAKENPEEGRKAFQEAARLSLRAAARALAIARAFPEIAEFALRLAQRLVELAAEAAEKARELEA | not found |
| design_621_7e0052dc-ae49-49a0-b99f-9f3ee649cc2f_1261_dldesign_0_cycle1_af2pred (protein) AADSVALGQANAEAMLAVADPSQLPAAAAAIAAASPAVAERARRIGLRLAEAAGADVAAFRAAYDAAVAAAKA | not found |
| design_621_7e0052dc-ae49-49a0-b99f-9f3ee649cc2f_121_dldesign_0_cycle1_af2pred (protein) EEAERKARTAELLKEAIHLGFRGIAVGPEYIKEGAKKLEEAAKLLPEKKPLLEKMAELAKKAAESTPTEALQLTLEMIEIAKEVVE | not found |
| design_620_fbd04095-bef7-46a9-992d-f2cb8915922f_2412_dldesign_0_cycle1_af2pred (protein) ADGSRLTEAFRVAAEARRVGEEAGKLLGEEALEEAERAAAELRRLLAAAMRAMAAGTGADEAVNAALDAARAALAEFEERLKEAR | not found |
